The assay relates to PPARg:RXRa 270nM:90nM, anti-RXR (NR concentration 270 nM, RXRa partner concentration 90 nM). Description: PBM binding z-score (relative to random genomic background probes); higher = stronger binding; sequences stand for … in GC…GCGATTGACAGCGTAGAATGAAGG
The method in brief:
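Regression normalization was applied to scanned fluorescence from custom Agilent 4×180K protein-binding microarrays. Before scanning, arrays were incubated 1 h with ligand-free nuclear receptor dimers, and binding was detected with antibodies against each partner (one per run). Binding z-scores use the random background probes as reference.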
CCTAGCAGGCCAGGGTCACACAAGCATTTCGCTT gave a PBM binding z-score of 2.57.
To ATATGTAGGTTATGGGGTCATTCAGTTTGCGCAT belongs 7.03.
To ACTATTACTTGAGACGAGGGCAACCGATAGGTTG belongs 0.46; to CCTACTGGGCCATCAAGTCATTGATATCAACGTT, 1.67; to TCATAAAGGTAAAGGTGAAAGTCGAACGATATGA, 5.2.
Sequence TCTGCTAGTTCAGTTGGTCAGCTAACGAGCTGCC registered a PBM binding z-score of 0.545.
In turn, TCATATATGTAAACAGGTGAAAGTCCGTAAGTTA showed a PBM binding z-score of 2.97.
Then ATTTCTAGGTAACCAAGTTCAGTGAATGCCGAAC, with 1.8.
ACTAGTTGGTCAGCTGACGTCACACACAATTCGG: the PBM binding z-score was -0.246.
To ACAGAAAGGTGAGTGAAGGTAACTCAGCTGGACG belongs 1.23; to TCTAGTTGGTCACGGAGCTCACACACGACGGGTA, 1.56.
Then ATCTCTAGGTAACCATGTTCAGTGAATGCCGAAC, with 0.662; and AGTCAAAGTTCATCTAGGAAACGTAAGATATGCT, with 6.21.
Then TCTATTAGTTGAAGGGCAACCGCCGAGTCCGTTT, with 2.19.
TCAGATAGGTAAACAGGTGAAAGTCCGTAAGTTA yielded a PBM binding z-score of 2.9.
As to CCGACTGGGGCATAAGGGTACCATAAGCCAGCCC, the PBM binding z-score worked out at 1.35.
The sequence ATATCTAGGTTAAGGGTCATTCAGGTTGGTTCGC showed a PBM binding z-score of 10.3.
To TGTTGTAGATCAATAGAGGTTAAGAAAGTGCGCT belongs 0.944.
CCTAGTGGGTCAAGGTCACACACGCTATAGGTAC: the PBM binding z-score is 7.42.
Then ACTATGAGTTGACTTAGGGCAACCGATACGACGC, with 0.524; and GCTGCTAGGTCAATTGATGGTCAGCTAAAGCTCG, with 1.87.
To CCTACTGGGCCATTCAGAGGTCATTGGTCATATG belongs 3.38.

The record behind these values is the supplement of paper PMC6555819.
